We go through nine molecules from PubChem BioAssay (NCI).

This is part of a sample that, as a whole, favours compounds with a hit. Of some 83,000 tested, about 20% had one in any assay.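 Single-dose data. Exposure time 48 hours. Values below 10 considered active.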 Unmarked numbers belong to inactive results. The source made the active and inactive calls.

Common to all, as to experiment: NCI-60 one-dose screen, 48 h (100 = growth as untreated, 0 = no growth, -100 = all killed)
Conditions in all cases: 10 µM unless noted

In test [1] the test system is RPMI-8226 leukemia.
In test [2] the test system is OVCAR-8 ovarian.
The test system of test [3] is OVCAR-5 ovarian.
Test [4] concerns OVCAR-4 ovarian.
Test [5] has as its system SK-OV-3 ovarian.
The subject of test [6] is IGROV1 ovarian.
For test [7], the system named is OVCAR-3 ovarian.
Test [8] deals with HS 578T breast.
Test [9] has as its system NCI/ADR-RES ovarian.
Test [10] deals with T-47D breast.
In test [11] the test system is BT-549 breast.
Test [12] relates to MDA-MB-435 melanoma.
Test [13] concerns SW-620 colon.
Test [14] deals with MCF7 breast.
In test [15] the test system is HCT-116 colon.
For test [16], the system named is HCC-2998 colon.
Test [17] deals with KM12 colon.

As to `CCCCC/C=C/C(C)=C/C1CC(C)C/C=C/CCC(O)C(OC(N)=O)CCC(C)CC(O)C(C)C(=O)O1` (configuration not stated), the growth in test [1] was 56.3%; in [2], 98.5%; in test [3], 102%; in test [4], 107%; in test [5], 111%; in test [6] it was 87.3%. In addition, the growth was 129% in test [7]; 94% in [8]; 96% in test [9]; 91.6% in test [10]; 120% in [11]; 50.6% in [12]. Besides, the growth was 103% in test [13]; 86.5% in test [14]; 94.1% in [15]; 52.3% in test [16]; 102% in test [17].

Take `CN(C)CC(O)c1ccc(/C=C/c2ccc(Cl)cc2)cc1` (configuration not stated): the growth in test [1] was -8.89% (active); in test [2], -34.2% (active); in test [3] it was 2.11% (active); in [4], 25.2%; in test [5] it was 52.8%; in test [6] it was -57.8% (active). In addition, the growth was -64.8% (active) in [7]; -26.3% (active) in test [8]; 5.74% (active) in test [9]; 30.9% in test [10]; 78.8% in test [11]; -48.2% (active) in test [12]. The growth in [13] was -68.7% (active); in test [14], -81.6% (active); in test [15], -58.3% (active); in [16], -69% (active); in test [17], -91.5% (active).

As for `CC1(C)NCCC[C@]2(C)[C@H]3CC[C@@H]4[C@H]5[C@H](C(=O)/C=C/c6ccco6)CC[C@]5(CO)CC[C@@]4(C)[C@]3(C)CC[C@@H]12`, the growth in [1] was 44.2%; in [2], 95.2%; in [3], 101%; in test [4], 79.9%; in test [5] it was 93.1%; in [6] it was 89.5%. Besides, the growth was 92.6% in test [7]; 86.8% in test [8]; 95.2% in [9]; 75.7% in test [10]; 89.1% in [11]; 66.7% in test [12]. The growth in test [13] is 69.7%; in [14], 46.6%; in test [15], 33.7%; in [16], 91.4%; in test [17], 82.9%.

Take `COc1ccc(C(=O)c2cc(C)c(OC)c(C)c2)c(OC)c1OC(=O)C(Cl)Cl`: the growth in [1] was 23.4%; in test [2], 10.1%; in [3], 45.2%; in test [4] it was 46.7%; in [5], -2.06% (active); in [6] it was 22.3%. In addition, the growth in test [7] was -4.52% (active); in [8] it was 20.5%; in [9], -3.92% (active); in test [10], 59.5%; in [11] it was 11.4%; in [12] it was -28.4% (active). Besides, the growth was 20% in test [13]; 12.4% in [14]; 1.56% (active) in test [15]; 9.93% (active) in [16]; 8.08% (active) in test [17].

Consider `O=[N+]([O-])CC(c1ccccc1)c1c[nH]c2ccccc12` (configuration not stated), for which the growth in test [1] is 50.7%; in [2], 52.7%; in test [3], 79.4%; in test [4], 91.5%; in test [5] it was 96.3%; in [6] it was 53.7%. Besides, the growth is 42.4% in [7]; 64% in test [8]; 26% in [9]; 45.1% in [10]; 56.6% in test [11]; -14.6% (active) in test [12]. In addition, the growth is 27.9% in test [13]; 29.9% in [14]; 32.7% in [15]; 77.2% in test [16]; 43.6% in test [17].

For `CCCC/C=N/NC(=S)NCc1ccccc1`, the growth in test [1] was 97.6%; in [2], 97.5%; in test [3] it was 92.7%; in test [4], 96.3%; in test [5], 88.9%; in [6], 110%. For the same molecule, the growth in test [7] was 104%; in test [8] it was 95%; in test [9] it was 104%; in [10], 88.3%; in test [11], 102%; in test [12] it was 98.4%. The growth in test [14] is 87.7%; in test [15] it was 90.9%; in [16], 109%; in [17], 104%.

Take `COc1ccc(-c2cnc3c(-c4cccc5ncccc45)cnn3c2)cc1`: the growth in test [1] was 68.1%; in [2], 26.8%; in [3], 82.1%; in test [4], 6.3% (active); in test [5], 24.4%; in test [6], 45.1%. In addition, the growth in [7] was 57.7%; in test [8] it was 25.4%; in [9], 45.4%; in [10], 45.7%; in [11], 37.1%; in test [12], 58%. The growth in test [13] is 73.8%; in [14], 72.2%; in [15], 11.9%; in test [16] it was 90.7%; in [17], 69.3%.

`CCNc1nc2cc(Nc3ccnc4cc(Cl)ccc34)ccc2o1`: the growth in test [1] is 80.9%; in test [2] it was 85.3%; in test [3] it was 71.8%; in test [4], 75.5%; in test [5] it was 84.8%; in test [6], 70.1%. The growth in test [7] is 80.9%; in [8], 84.5%; in [9], 52.3%; in [10] it was 66.4%; in test [11], 81.4%; in [12], 9.8% (active). Moreover, the growth in test [13] is 54.9%; in [14], 40.8%; in test [15] it was 42.3%; in test [16] it was 68.7%; in test [17], 38%.

For `O=C(CSc1nc2ccccc2[nH]1)NCc1ccccc1`, the growth in [1] is 101%; in test [2] it was 104%; in test [3], 95.4%; in test [4], 97.6%; in test [5] it was 101%; in test [6] it was 102%. Further, the growth was 105% in test [7]; 97.9% in test [8]; 102% in test [9]; 92% in [10]; 105% in test [11]; 95.8% in test [12]. Besides, the growth in test [13] was 99.2%; in test [14], 95.5%; in [15] it was 107%; in [16], 102%; in test [17], 105%.
